A selection: hits, their analogues and other compounds. The true share with any hit is near 2.8%.
Fam108B counter: mouse Fam108B serine hydrolase inhibitors, primary screen, counter-screen for RBBP9 inhibitor project, biochemical, fluorescence polarization | recombinant Fam108B, FP-Rh probe fluorescence polarization | inhibition, % at 9.51 µM | actives 0.33% (n = 300,000);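 active means inhibition above the screen mean inhibition plus 3 SD, computed separately per campaign, cut at about 18% in these data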;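 further: inhibitors lower polarization as less probe binds the enzyme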
pPAFAH FP inh: pPAFAH enzyme inhibitors, primary screen, biochemical, fluorescence polarization, human; actives 1.5% (n = 330,000); recombinant pPAFAH, FP-rhodamine probe fluorescence polarization; AID 463082, 2010; inhibition, % at 3.39 µM; Platelet-activating factor acetylhydrolase (Homo sapiens), Q13093;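 active means inhibition above the mean inhibition across the screen plus 3 SD, cut at about 25% in these data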;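 further: inhibitors block binding of the rhodamine activity-based probe so polarization drops; 0% = enzyme with DMSO and 100% = wells lacking pPAFAH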
Target sequence (Q13093 whole entry, looked up): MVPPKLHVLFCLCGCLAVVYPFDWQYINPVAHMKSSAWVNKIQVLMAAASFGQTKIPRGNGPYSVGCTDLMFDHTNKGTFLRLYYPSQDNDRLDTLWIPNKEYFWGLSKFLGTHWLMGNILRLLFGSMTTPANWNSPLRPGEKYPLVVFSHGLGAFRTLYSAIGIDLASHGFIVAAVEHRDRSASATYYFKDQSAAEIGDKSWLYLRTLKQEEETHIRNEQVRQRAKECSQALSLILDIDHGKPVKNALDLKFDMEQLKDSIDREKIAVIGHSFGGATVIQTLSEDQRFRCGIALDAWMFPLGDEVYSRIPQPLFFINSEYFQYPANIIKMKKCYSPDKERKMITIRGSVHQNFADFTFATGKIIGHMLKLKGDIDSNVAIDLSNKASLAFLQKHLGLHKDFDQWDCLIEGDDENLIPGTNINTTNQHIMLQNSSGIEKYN
PME-1 inh: PME-1 inhibitors via competitive probe labeling, primary screen, biochemical, fluorescence polarization, FP-Rh probe, HTS; recombinant PME-1; actives 0.53% (n = 320,000); Protein phosphatase methylesterase 1 (Homo sapiens), Q9Y570; inhibition, % at 5.9 µM;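 active means inhibition above the campaign mean of all compounds plus 3 SD, cut at about 26% in these data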;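 further: competitive labeling of PME-1 active site by serine hydrolase directed probe; 0% = PME-1 with DMSO and 100% = wells lacking PME-1 enzyme; inhibitors block probe labeling so polarization falls and inhibition rises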
PAFAH2 inh: PAFAH2 enzyme inhibitors, primary screen, biochemical, fluorescence polarization, human | Platelet-activating factor acetylhydrolase 2, cytoplasmic (Homo sapiens), Q99487 | recombinant PAFAH2, FP-rhodamine activity probe | inhibition, % at 3.39 µM | actives 0.99% (n = 340,000) | AID 492956, 2010;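 active means inhibition above the mean over all tested compounds plus 3 SD, cut at about 30% in these data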;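 further: inhibitors block probe labeling of enzyme so polarization drops; 0% = enzyme with DMSO and 100% = wells lacking PAFAH2 protein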
PAFAH1B2 inh: PAFAH1B2 enzyme inhibitors, primary screen, biochemical, fluorescence polarization, human; actives 1.2% (n = 340,000); recombinant PAFAH1B2, FP-rhodamine activity probe; inhibition, % at 3.39 µM;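 active means inhibition above the mean of all tested compounds plus 3 SD, cut at about 24% in these data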;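 further: 0% = enzyme with DMSO and 100% = wells lacking PAFAH1B2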
Target sequence (P68402 whole entry, looked up): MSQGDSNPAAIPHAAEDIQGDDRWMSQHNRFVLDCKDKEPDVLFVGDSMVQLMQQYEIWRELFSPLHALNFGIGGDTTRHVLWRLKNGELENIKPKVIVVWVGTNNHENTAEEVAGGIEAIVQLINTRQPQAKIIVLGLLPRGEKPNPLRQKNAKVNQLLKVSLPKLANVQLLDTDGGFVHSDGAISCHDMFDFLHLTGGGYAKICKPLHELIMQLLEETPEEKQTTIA
PAFAH1B3 inh: PAFAH1B3 enzyme inhibitors, primary screen, biochemical, fluorescence polarization, human | recombinant PAFAH1B3, FP-rhodamine probe | inhibition, % at 3.39 µM | actives 0.28% (n = 340,000) | AID 492972, 2010;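 active means inhibition above the screen-wide average of all tested compounds plus 3 SD, cut at about 25% in these data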;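 further: 0% = enzyme with DMSO only and 100% = wells lacking PAFAH1B3 protein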
PAFAH2 FP conf: PAFAH2 enzyme inhibitors, confirmation, biochemical, fluorescence polarization, human | shares compounds with PAFAH2 inh | recombinant PAFAH2, FP-rhodamine activity probe | inhibition, % at 3.39 µM | actives 65% (n = 2,300);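 active means mean inhibition over three repeats above a set limit taken from the earlier primary screen, cut at about 30% in these data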;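 further: inhibitor blocks binding of rhodamine activity probe so polarization falls; 0% = enzyme with DMSO and 100% = wells lacking PAFAH2 protein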
* = called active by the depositor; . = not tested or not shown.

SMILES	Fam108B counter	pPAFAH FP inh	PME-1 inh	PAFAH2 inh	PAFAH1B2 inh	PAFAH1B3 inh	PAFAH2 FP conf
O=C(COC(=O)C1CC2C=CC1C2)Nc1cccc(S(=O)(=O)N2CCOCC2)c1 (centres undefined)	2.2	6.3	1.8	40.8*	4.0	1.0	28.1
COc1cc(/C=C/C(=O)OCC(=O)NCCCc2ccccc2)cc(OC)c1OC	.	7.3	.	19.2	4.4	5.4	.
COc1ccc(NS(=O)(=O)c2cc([N+](=O)[O-])ccc2NN=Cc2ccccc2OCC(=O)O)cc1	.	21.4	.	48.9*	7.6	14.0	22.4
CCCNC(=O)C1(CC2CC(c3ccccc3)=NO2)CCN(C(=O)Cc2ccc(F)cc2)CC1 (centres undefined)	-1.4	-0.5	4.1	0.3	7.8	2.5	.
COc1ccc2c(c1)CCc1c-2n[nH]c1C(=O)NCCC(C)C	1.2	7.8	-2.1	7.5	4.5	0.3	.
O=C(COC(=O)c1ccc(NS(=O)(=O)c2ccc3c(c2)OCCO3)cc1)NC1CC1	-1.8	9.3	-4.2	63.6*	-0.4	1.6	51.1*
O=C(CCC(=O)Nc1cccnc1)Nc1cccnc1	4.1	2.8	-1.7	1.2	4.6	12.8	.
O=C1OC(/C(=C\Nc2cc(Cl)ccc2O)[N+](=O)[O-])c2ccccc21 (centres undefined)	2.1	17.7	2.1	49.3*	1.6	9.2	45.6*
O=C(COC(=O)/C=C/c1ccccc1)NC(=O)NC1CCCCC1	.	8.9	.	35.2*	0.2	-0.6	25.4
Cc1cc(C)n(-c2ccc(C(=O)OCC(=O)Nc3ccccc3F)cc2)n1	.	23.6	.	61.9*	2.6	4.7	51.1*
C[C@H](OC(=O)N1CCN(C(c2ccccc2)c2ccccc2)CC1)[C@@H]1O[C@@]2(C)CCC[C@H]1O2	0.2	10.7	2.9	0.4	-0.6	-0.2	.
Cc1sc2nc(C(C)(C)C)oc(=O)c2c1C	4.2	8.8	7.5	35.8*	4.8	-6.9	39.6*
O=C(COC(=O)c1ccc2c(c1)OCCO2)Nc1cccc(S(=O)(=O)N2CCOCC2)c1	-4.5	4.4	4.3	64.8*	4.4	-0.1	56.3*
COCCn1c(SCc2nc3sc(C(=O)OC)c(C)c3c(=O)[nH]2)nc2ccccc21	-1.9	2.7	2.1	4.4	2.2	12.3	.
CCOC(=O)c1c(C)[nH]c(C)c1S(=O)(=O)N(C)CC(=O)Nc1ccccc1OC	6.4	0.3	11.0	5.3	3.7	-2.1	.
Cc1cc(C(=O)OCC(=O)Nc2cccc(S(=O)(=O)N(C)C)c2)c(C)o1	1.0	1.0	7.3	44.8*	0.7	-4.2	34.2*
CCOc1ncccc1C(=O)OCC(=O)c1ccc(Br)s1	.	12.2	.	50.3*	0.5	1.9	35.2*
COc1ccc(Cl)cc1NS(=O)(=O)c1cccc(C(=O)NCC2(N(C)C)CCCCC2)c1	.	.	.	2.9	1.0	-4.9	.
CCc1ccc(CN(C)Cc2nc(COc3ccccc3)no2)nc1	1.0	10.3	2.3	29.8*	0.2	7.9	12.8
CSc1nc(C)cc(OCNC(=O)c2cccs2)n1	-1.7	5.0	3.6	53.9*	1.3	10.3	50.9*
CCOc1ccc(C(=O)OC(C)CN2CCCCC2)cc1 (centres undefined)	1.8	-1.9	1.1	56.6*	3.9	5.7	-1.4
Oc1ccccc1/C=N/NC(=S)NC1CC2C=CC1C2 (centres undefined)	1.9	19.6	-0.2	57.2*	9.2	11.5	29.6
O=C(NCCCCNCCCNC(=O)c1ccccc1)c1ccccc1	.	5.5	.	-4.3	-2.0	3.7	.
Cc1cc(C)n2nc(SCC(=O)NC3CCCCC3C)nc2n1 (centres undefined)	1.1	3.2	-4.0	-2.5	3.8	10.2	.
CC(C)c1ccc(NC2CCCN(C(=O)CCc3cn[nH]c3)C2)cc1 (centres undefined)	.	.	.	-3.9	4.9	6.0	.
SMILES	Fam108B counter	pPAFAH FP inh	PME-1 inh	PAFAH2 inh	PAFAH1B2 inh	PAFAH1B3 inh	PAFAH2 FP conf
COc1cccc(NC(=O)COC(=O)c2ccco2)c1	-4.2	7.3	1.8	68.4*	-0.5	-1.5	63.1*
O=C(OCC(=O)N1CCCc2ccccc21)c1cc(S(=O)(=O)N2CCOCC2)ccc1O	.	6.3	7.2	73.1*	4.5	-3.0	62.6*
CN(C)C1(CNC(=O)c2cccc(S(=O)(=O)NCc3ccccc3)c2)CCCCC1	.	2.3	2.9	1.8	6.9	-0.4	.
O=c1c2ccccc2nc(COc2ccccc2)n1/N=C/c1ccc(O)c(O)c1	3.9	22.3	18.5	30.2*	4.1	11.3	23.6
CC1CCCC(NC(=O)COC(=O)/C=C/c2ccco2)C1C (centres undefined)	.	8.3	0.0	85.6*	-0.2	6.2	78.6*
O=C(COC(=O)C1CC2C=CC1C2)Nc1ccc([N+](=O)[O-])cc1 (centres undefined)	.	20.1	.	56.7*	9.8	2.0	53.9*
Cc1ccc(NC(=O)COC(=O)c2ccco2)cc1C	.	-3.1	2.5	76.5*	5.9	-0.7	59.2*
COc1ccc(CCNC(=O)COC(=O)/C=C/c2ccc(OC)c(OC)c2)cc1	0.2	5.3	0.1	38.6*	5.7	7.5	25.6
CCn1c(C)c(Br)c(=O)c(C(=O)OC)c1-c1ccc(Cl)cc1	0.0	1.8	0.2	2.5	-3.9	5.5	.
C=CCOc1ccc(C2C3=C(CCCC3=O)N(CC(=O)O)C3=C2C(=O)CCC3)cc1OCC	1.2	4.6	4.5	1.6	2.5	5.8	.
CCN(CCCNC(=O)CNC(=O)c1nn(-c2ccc(OC)cc2OC)c(=O)c2ccccc12)c1cccc(C)c1	-1.1	5.8	-5.6	0.8	3.7	-0.8	.
O=C(CCc1ccccc1)NNC(=O)COc1ccc([N+](=O)[O-])cc1	-3.0	3.5	6.4	-2.5	1.3	3.9	.
CCc1nn2c(=O)cc(COC(=O)c3ccc(SC)cc3OC)nc2s1	.	0.0	1.3	4.4	4.7	14.1	.
COc1ccc(C(=O)OCC(=O)NCc2ccco2)cc1S(=O)(=O)N1CCN(c2cccc(Cl)c2)CC1	-12.8	14.7	-14.0	32.4*	-0.1	8.8	35.4*
Cc1cc(C(=O)N2CCN(Cc3ccccc3)CC2)ccc1[N+](=O)[O-]	3.5	-6.2	-9.1	119.2*	-1.9	9.9	2.4
COc1ccccc1NC(=O)COc1ccc(C(=O)OCC(=O)NC(C)(C)C)cc1OC	-2.1	7.1	-4.9	81.0*	0.5	5.3	82.6*
